Screening results: PubChem BioAssay, Broad Institute
A selection: hits, their analogues and other compounds. The true share with any hit is near 7.8%.
MITF inhib: inhibitors of MITF, primary screen, MITF inhibitor project, cell-based, luminescence. TRPM1 promoter luciferase, 24 h. inhibition, % (no concentration beside the values). hit rate 0.28% among 37,000. AID 2240, 2010; in the data active = inhibition above about 85%; inconclusive = no clear call, values can overlap the other calls; inactive = below about 68%;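 also: human melanocyte line stably carrying TRPM1 promoter luciferase reporter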
NOMO-1 viab: NOMO-1 AML cell viability reduction, primary screen, STK33 inhibitor project, CellTiter-Glo luminescence; inhibition, % (test concentration not listed); NOMO-1 AML viability, 72 h; hit rate 7.5% among 37,000; in the data active = inhibition above about 80%; inconclusive = no clear call, values can overlap the other calls
Shh pathway inh: Hedgehog pathway signaling inhibitors, primary screen, luminescence, Shh-LIGHT2 cells, Gli-luciferase; Shh-LIGHT2 Gli-luciferase reporter, 30 h; inhibition, % (no concentration beside the values); hit rate 2.1% among 22,000;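 active = mean inhibition across valid replicates above about 65%, limit read from the data; inconclusive = mean under the limit, yet half or more replicates past it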;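 also: pathway switched on by Shh-conditioned medium diluted 1 in 25 in low serum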
The depositor's hits bear a star.

What do the screens show for `COc1ccc(/C=C/C(=O)OC2CCCCC2)cc1`?
MITF inhib: -79.0; NOMO-1 viab: 95.2*; Shh pathway inh: -55.6

How did Cc1ccc(S(=O)(=O)c2ccc(C)cc2)cc1 do in these assays?
MITF inhib: 5.3; NOMO-1 viab: -1.6; Shh pathway inh: 6.7

Results for COc1ccccc1N(CC(=O)O)S(=O)(=O)c1ccccc1 ?
MITF inhib: -11.3; NOMO-1 viab: -3.5

What do the screens show for `COc1ccc(S(=O)(=O)Nc2ccc3c(c2)C(=O)N([C@H](C)CO)C[C@H](C)[C@@H](CN(C)Cc2ccc(Cl)c(Cl)c2)OCCCC[C@@H](C)O3)cc1`?
MITF inhib: inconclusive; NOMO-1 viab: 125.0*; Shh pathway inh: 69.3*

What do the screens show for `C[C@@H]1CN([C@@H](C)CO)C(=O)c2cccc(NC(=O)CCCCCC(=O)Nc3ccccc3N)c2O[C@@H]1CN(C)S(=O)(=O)c1ccccc1`?
MITF inhib: 26.9; NOMO-1 viab: 104.3*

What do the screens show for `Cc1cccc2c(C(=O)NCCN3CCOCC3)cc(-c3ccccc3Cl)nc12`?
MITF inhib: 2.1; NOMO-1 viab: -4.1

How did C[C@H]1CN([C@@H](C)CO)C(=O)c2cc(NS(C)(=O)=O)ccc2O[C@H]1CN(C)Cc1ccc(C(=O)Nc2ccccc2N)cc1 do in these assays?
MITF inhib: -22.4; NOMO-1 viab: 30.0

What do the screens show for `C[C@@H]1CN([C@H](C)CO)C(=O)c2cccc(NC(=O)CCCCCC(=O)Nc3ccccc3N)c2O[C@@H]1CN(C)CC1CCCCC1`?
MITF inhib: -0.6; NOMO-1 viab: 118.6*

How did COc1ccc(NC(=O)c2ccc(OCC(=O)Nc3cccc(C)c3C)cc2)cc1Cl do in these assays?
MITF inhib: 0.8; NOMO-1 viab: 13.5

What do the screens show for `C[C@@H]1CN([C@H](C)CO)C(=O)c2cc(NC(=O)Nc3ccc4c(c3)OCO4)ccc2O[C@H]1CN(C)Cc1ccc(Oc2ccccc2)cc1`?
MITF inhib: -2.3; NOMO-1 viab: -2.3

Results for CCOc1ccc2c(c1)-c1c(ssc1=S)C(C)(C)N2C ?
MITF inhib: 13.2; NOMO-1 viab: 86.3*; Shh pathway inh: 0.7

Results for O=C(Nc1cccc(C(F)(F)F)c1)c1cc([N+](=O)[O-])ccc1NCc1cccnc1 ?
MITF inhib: 18.8; NOMO-1 viab: 36.5

How did Cc1cc(C(=O)CSc2ncn[nH]2)c(C)n1-c1cc(Cl)ccc1Cl do in these assays?
MITF inhib: 18.9; NOMO-1 viab: 15.4

What do the screens show for `C[C@H]1CN([C@@H](C)CO)C(=O)c2cccc(NC(=O)C3CC3)c2O[C@H]1CN(C)Cc1ccc(Cl)c(Cl)c1`?
MITF inhib: -7.6; NOMO-1 viab: -1.7; Shh pathway inh: -7.7

What do the screens show for `CN(CC(=O)Nc1ccccc1C(N)=O)S(=O)(=O)c1ccc(Br)cc1`?
MITF inhib: 0.5; NOMO-1 viab: -19.2

How did CCC(C)c1cnc(Cc2ccccc2)c(=O)[nH]1 (stereo unspecified) do in these assays?
MITF inhib: -4.7; NOMO-1 viab: 3.9; Shh pathway inh: 6.6

Results for C[C@@H]1CN([C@@H](C)CO)C(=O)Cc2cc(NC(=O)Nc3ccccc3)ccc2O[C@@H]1CN(C)Cc1ccc(Oc2ccccc2)cc1 ?
MITF inhib: 44.6; NOMO-1 viab: 77.7; Shh pathway inh: 51.8

What do the screens show for `C[C@H]1CN([C@@H](C)CO)C(=O)c2cc(NS(=O)(=O)c3ccc(Cl)cc3)ccc2O[C@@H]1CN(C)Cc1ccc(-c2ccccc2)cc1`?
MITF inhib: -4.2; NOMO-1 viab: 37.5

Results for OC(COc1ccccc1F)Cn1cnc2ccccc21 (stereo unspecified) ?
MITF inhib: -63.9; NOMO-1 viab: 18.8

How did C[C@@H]1CN([C@@H](C)CO)C(=O)c2cc(NS(=O)(=O)c3ccc(F)cc3)ccc2O[C@@H]1CN(C)Cc1ccc(C(=O)Nc2ccccc2N)cc1 do in these assays?
MITF inhib: 29.1; NOMO-1 viab: 110.4*

What do the screens show for `COc1ccc(N2C(=O)N(c3ccc(F)cc3)C(=O)C2CC(=O)Nc2ccc(F)cc2)cc1` (stereo unspecified)?
MITF inhib: -25.5; NOMO-1 viab: -0.7

What do the screens show for `CCOC(=O)c1sc(SCc2ccccc2)c2c1-c1sccc1N(C)S2(=O)=O`?
MITF inhib: 8.9; NOMO-1 viab: -18.2; Shh pathway inh: 35.1

How did C[C@@H]1CN([C@H](C)CO)C(=O)c2cc(NC(=O)Nc3ccc(C(F)(F)F)cc3)ccc2O[C@@H]1CN(C)Cc1ccc(Cl)c(Cl)c1 do in these assays?
MITF inhib: 25.5; NOMO-1 viab: 113.6*; Shh pathway inh: 14.7

How did CS(=O)(=O)N(CC(=O)Nc1ccc(I)cc1)c1ccc(Cl)cc1Cl do in these assays?
MITF inhib: 8.0; NOMO-1 viab: 4.2

Results for COc1ccc(S(=O)(=O)N(C)C[C@@H]2Oc3ccc(NC(=O)Nc4ccc(C(F)(F)F)cc4)cc3CC(=O)N([C@@H](C)CO)C[C@@H]2C)cc1 ?
MITF inhib: 49.6; NOMO-1 viab: 102.2*; Shh pathway inh: -31.9

Results for O=c1[nH]nc(SCc2ccccc2)n1-c1ccc(OCc2ccccc2)cc1 ?
MITF inhib: 1.1; NOMO-1 viab: 32.0; Shh pathway inh: 33.0

What do the screens show for `COc1ccc(OC)c(NC(=O)CC2Sc3ccccc3NC2=O)c1` (stereo unspecified)?
MITF inhib: -2.2; NOMO-1 viab: 3.3

How did C[C@@H]1CN([C@H](C)CO)C(=O)Cc2cc(NS(=O)(=O)c3ccc(F)cc3)ccc2O[C@H]1CN(C)Cc1ccccc1 do in these assays?
MITF inhib: -1.4; NOMO-1 viab: 18.4; Shh pathway inh: 1.8

What do the screens show for `C[C@H](CO)N1C[C@H](C)[C@H](CN(C)C(=O)Nc2ccc3c(c2)OCO3)Oc2ccc(NC(=O)Nc3ccc(C(F)(F)F)cc3)cc2C1=O`?
MITF inhib: 18.4; NOMO-1 viab: 99.0*; Shh pathway inh: 7.3

Results for C[C@H](CO)N1C[C@H](C)[C@H](CN(C)Cc2ccccc2)Oc2ccc(NC(=O)Cc3cn(C)c4ccccc34)cc2CC1=O ?
MITF inhib: 18.6; NOMO-1 viab: -1.4; Shh pathway inh: 8.8

What do the screens show for `O=c1c2ccccc2nc(/C=C/c2cc(Br)ccc2O)n1CCCO`?
MITF inhib: 101.9*; NOMO-1 viab: 107.9*

Results for COCc1cc(=O)[nH]c(SCC(=O)C(C)(C)C)n1 ?
MITF inhib: -14.4; NOMO-1 viab: 0.8

Results for O=C(c1ccccc1)c1ccccc1C(=O)c1ccccc1 ?
MITF inhib: 1.3; NOMO-1 viab: 7.4; Shh pathway inh: 23.2

How did Cc1ccccc1NC(=O)CCC(=O)OC1CCC(C(C)(C)C)CC1 (stereo unspecified) do in these assays?
MITF inhib: -11.5; NOMO-1 viab: 92.8*; Shh pathway inh: 29.1

Results for Cc1ccc(S(=O)(=O)Nc2ccc3c(c2)C(=O)N([C@H](C)CO)C[C@H](C)[C@H](CN(C)Cc2ccc(C(=O)Nc4ccccc4N)cc2)O3)cc1 ?
MITF inhib: 3.5; NOMO-1 viab: inconclusive

What do the screens show for `OCCN(CCO)c1nc(-c2ccccc2)nc2sc(-c3ccccc3)cc12`?
MITF inhib: 14.5; NOMO-1 viab: inconclusive

Results for COc1cc(S(=O)(=O)n2nnc3ccccc32)c(OC)cc1Cl ?
MITF inhib: 42.9; NOMO-1 viab: 30.0

What do the screens show for `C[C@@H]1CN([C@@H](C)CO)C(=O)c2cccc(NC(=O)NC3CCCCC3)c2O[C@H]1CN(C)CC1CC1`?
MITF inhib: 18.7; NOMO-1 viab: 25.2; Shh pathway inh: 29.0

What do the screens show for `Cc1ccc(Cn2nc(C)cc2C(=O)Sc2ccccc2)cc1`?
MITF inhib: 7.0; NOMO-1 viab: 92.5*; Shh pathway inh: 28.5
